Assay in all cases: DAPPL (digital affinity profiling via proximity ligation, sequencing); 10 mM Tris-HCl pH 7.5, 50 mM NaCl, 1 mM DTT, 4% glycerol, room temperature, 30 min; GST-TFs on glutathione beads, 16-mer random dsDNA library, 0.1% formaldehyde crosslink after washing; high values mean tight binding
The target of one assay is T1, FEV (Homo sapiens, UniProt Q99581 1-238).
T1 sequence: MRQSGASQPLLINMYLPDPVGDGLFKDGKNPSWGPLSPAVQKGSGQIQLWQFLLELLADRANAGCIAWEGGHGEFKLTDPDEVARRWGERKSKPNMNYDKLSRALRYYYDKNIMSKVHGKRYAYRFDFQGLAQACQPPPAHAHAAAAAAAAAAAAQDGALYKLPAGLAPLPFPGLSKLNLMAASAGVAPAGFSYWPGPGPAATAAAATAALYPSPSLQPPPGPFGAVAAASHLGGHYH
The settings on record: protein: recombinant; tags: N-terminal GST; dsDNA, one strand shown. The method in brief: (§1)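 After expression in yeast as GST fusions, human transcription factors were bound to glutathione beads, DNA-barcoded and mixed with a tag-only sample. The pools were incubated with 200 nmole of a 16-mer random double-stranded DNA library in Tris/NaCl/DTT/glycerol buffer (30 min, room temperature), washed and crosslinked with 0.1% formaldehyde. Proximity ligation with BsaI/T4 ligase ran for 1 h at 37 °C, before PCR amplification and sequencing on an Illumina NextSeq500. Binding signal is a hexamer's read frequency for a factor divided by its frequency for the tag-only sample.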

A further assay deals with ETV5 (Homo sapiens, UniProt P41161 1-510). To be noted: protein: recombinant; tags: N-terminal GST; dsDNA, one strand shown. The method in brief: as §1
Chain of ETV5 (P41161 whole entry): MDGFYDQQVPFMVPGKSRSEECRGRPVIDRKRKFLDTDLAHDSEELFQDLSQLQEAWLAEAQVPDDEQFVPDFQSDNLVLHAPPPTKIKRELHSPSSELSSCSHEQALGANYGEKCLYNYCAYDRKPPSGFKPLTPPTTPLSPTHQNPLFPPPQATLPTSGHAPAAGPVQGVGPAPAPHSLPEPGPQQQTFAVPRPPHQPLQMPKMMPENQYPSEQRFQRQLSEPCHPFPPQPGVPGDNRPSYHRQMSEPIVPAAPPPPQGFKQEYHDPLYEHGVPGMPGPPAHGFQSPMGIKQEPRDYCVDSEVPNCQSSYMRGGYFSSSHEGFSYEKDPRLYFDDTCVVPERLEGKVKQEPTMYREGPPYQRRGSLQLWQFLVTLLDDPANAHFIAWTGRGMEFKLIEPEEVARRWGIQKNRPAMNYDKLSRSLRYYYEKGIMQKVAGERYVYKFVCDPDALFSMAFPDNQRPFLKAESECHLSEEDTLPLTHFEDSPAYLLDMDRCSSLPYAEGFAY
In a further assay the target is HSF1 (Homo sapiens, UniProt Q00613 1-529). The settings on record: protein: recombinant; tags: N-terminal GST; chain copies: 3; dsDNA, one strand shown. The method in brief: as §1
Chain of HSF1 (Q00613 whole entry): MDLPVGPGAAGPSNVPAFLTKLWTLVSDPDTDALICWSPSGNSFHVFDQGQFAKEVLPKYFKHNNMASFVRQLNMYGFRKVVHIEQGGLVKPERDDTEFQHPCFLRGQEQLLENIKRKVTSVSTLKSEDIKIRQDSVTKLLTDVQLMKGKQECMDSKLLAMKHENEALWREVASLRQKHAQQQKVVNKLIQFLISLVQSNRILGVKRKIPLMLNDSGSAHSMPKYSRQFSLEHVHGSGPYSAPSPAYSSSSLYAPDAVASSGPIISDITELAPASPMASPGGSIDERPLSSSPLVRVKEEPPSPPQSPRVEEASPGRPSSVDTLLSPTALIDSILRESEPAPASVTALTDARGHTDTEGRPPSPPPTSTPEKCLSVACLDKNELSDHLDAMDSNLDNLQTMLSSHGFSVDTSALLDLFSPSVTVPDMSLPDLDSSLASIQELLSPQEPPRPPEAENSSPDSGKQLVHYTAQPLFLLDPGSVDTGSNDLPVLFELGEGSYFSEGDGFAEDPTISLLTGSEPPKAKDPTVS
The next assay has as its target T2, SPIC (Homo sapiens, UniProt Q8N5J4 1-248).
T2 sequence: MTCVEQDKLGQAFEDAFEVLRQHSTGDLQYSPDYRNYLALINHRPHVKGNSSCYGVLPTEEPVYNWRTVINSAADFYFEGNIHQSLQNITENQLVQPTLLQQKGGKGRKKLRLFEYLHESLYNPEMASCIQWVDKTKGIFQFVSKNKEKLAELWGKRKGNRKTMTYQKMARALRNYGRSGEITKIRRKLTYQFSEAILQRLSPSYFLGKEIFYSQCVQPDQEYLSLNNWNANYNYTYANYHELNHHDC
To be noted: protein: recombinant; tags: N-terminal GST; dsDNA, one strand shown. Summed up: as §1

For another assay, the target named is ELF4 (Homo sapiens, UniProt Q99607 1-663). To be noted: protein: recombinant; tags: N-terminal GST; dsDNA, one strand shown. Summed up:
as §1

The target in a further assay is T3, ELK4 (Homo sapiens, UniProt P28324-2 1-405).
T3 sequence: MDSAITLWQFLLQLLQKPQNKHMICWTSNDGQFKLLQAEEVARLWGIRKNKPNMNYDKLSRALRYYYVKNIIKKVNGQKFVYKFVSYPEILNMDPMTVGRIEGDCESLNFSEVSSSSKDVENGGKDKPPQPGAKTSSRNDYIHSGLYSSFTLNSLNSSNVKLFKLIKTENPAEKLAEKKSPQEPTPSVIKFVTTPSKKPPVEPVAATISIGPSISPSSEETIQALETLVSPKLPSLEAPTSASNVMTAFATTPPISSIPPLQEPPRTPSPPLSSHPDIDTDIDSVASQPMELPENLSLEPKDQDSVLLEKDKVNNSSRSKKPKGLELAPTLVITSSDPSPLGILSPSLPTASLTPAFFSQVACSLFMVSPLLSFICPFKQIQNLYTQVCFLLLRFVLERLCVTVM
To be noted: protein: recombinant; tags: N-terminal GST; dsDNA, one strand shown. The method in brief: as §1

For a further assay, the target named is T4, ETV2 (Homo sapiens, UniProt O00321 1-342).
T4 sequence: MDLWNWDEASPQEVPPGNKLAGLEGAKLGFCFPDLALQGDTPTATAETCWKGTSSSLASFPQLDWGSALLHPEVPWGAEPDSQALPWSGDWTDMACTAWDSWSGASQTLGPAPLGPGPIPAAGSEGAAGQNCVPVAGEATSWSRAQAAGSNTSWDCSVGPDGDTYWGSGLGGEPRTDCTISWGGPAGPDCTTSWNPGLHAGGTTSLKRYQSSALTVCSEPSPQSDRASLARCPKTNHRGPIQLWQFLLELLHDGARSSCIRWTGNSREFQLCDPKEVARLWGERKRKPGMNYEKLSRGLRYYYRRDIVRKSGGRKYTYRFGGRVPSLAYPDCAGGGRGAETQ
The settings on record: protein: recombinant; tags: N-terminal GST; dsDNA, one strand shown. The method in brief:
as §1

The next assay concerns the target T5, ELF3 (Homo sapiens, UniProt P78545 1-371).
T5 sequence: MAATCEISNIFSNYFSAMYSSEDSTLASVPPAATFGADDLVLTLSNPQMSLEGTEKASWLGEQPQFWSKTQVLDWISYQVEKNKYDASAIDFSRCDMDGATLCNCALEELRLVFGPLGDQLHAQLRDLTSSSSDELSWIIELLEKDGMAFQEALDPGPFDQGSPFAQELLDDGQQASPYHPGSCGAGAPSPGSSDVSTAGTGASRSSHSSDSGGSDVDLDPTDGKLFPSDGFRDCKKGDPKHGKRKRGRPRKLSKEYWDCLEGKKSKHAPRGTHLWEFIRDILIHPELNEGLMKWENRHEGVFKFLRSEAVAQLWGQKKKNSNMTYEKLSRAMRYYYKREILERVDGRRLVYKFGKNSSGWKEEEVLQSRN
To be noted: protein: recombinant; tags: N-terminal GST; dsDNA, one strand shown. The method in brief: as §1

Another assay concerns the target CRX (Homo sapiens, UniProt O43186 1-299). To be noted: protein: recombinant; tags: N-terminal GST; dsDNA, one strand shown. Summed up: as §1
In the next assay the target is ETV1 (Homo sapiens, UniProt P50549 1-477). To be noted: protein: recombinant; tags: N-terminal GST; dsDNA, one strand shown. Summed up:
as §1

In the next assay the target is T6, ERF (Homo sapiens, UniProt P50548 1-548).
T6 sequence: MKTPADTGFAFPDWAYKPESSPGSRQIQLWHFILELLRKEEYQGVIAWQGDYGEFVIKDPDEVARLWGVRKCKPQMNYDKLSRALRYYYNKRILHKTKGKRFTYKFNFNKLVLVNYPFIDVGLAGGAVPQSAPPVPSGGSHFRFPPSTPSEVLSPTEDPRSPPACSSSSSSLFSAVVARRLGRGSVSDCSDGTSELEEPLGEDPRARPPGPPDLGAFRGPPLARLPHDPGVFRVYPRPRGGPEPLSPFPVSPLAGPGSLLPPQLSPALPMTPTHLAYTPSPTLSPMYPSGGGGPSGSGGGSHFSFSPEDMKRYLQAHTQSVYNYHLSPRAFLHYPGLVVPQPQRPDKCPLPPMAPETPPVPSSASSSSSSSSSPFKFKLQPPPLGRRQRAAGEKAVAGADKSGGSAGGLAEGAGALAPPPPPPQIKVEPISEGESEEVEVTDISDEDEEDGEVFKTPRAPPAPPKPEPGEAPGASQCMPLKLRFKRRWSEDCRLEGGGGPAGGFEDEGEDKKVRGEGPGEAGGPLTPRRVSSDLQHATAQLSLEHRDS
The settings on record: protein: recombinant; tags: N-terminal GST; dsDNA, one strand shown. Summed up: as §1

The next assay concerns the target T7, ETV3L (Homo sapiens, UniProt Q6ZN32 1-361).
T7 sequence: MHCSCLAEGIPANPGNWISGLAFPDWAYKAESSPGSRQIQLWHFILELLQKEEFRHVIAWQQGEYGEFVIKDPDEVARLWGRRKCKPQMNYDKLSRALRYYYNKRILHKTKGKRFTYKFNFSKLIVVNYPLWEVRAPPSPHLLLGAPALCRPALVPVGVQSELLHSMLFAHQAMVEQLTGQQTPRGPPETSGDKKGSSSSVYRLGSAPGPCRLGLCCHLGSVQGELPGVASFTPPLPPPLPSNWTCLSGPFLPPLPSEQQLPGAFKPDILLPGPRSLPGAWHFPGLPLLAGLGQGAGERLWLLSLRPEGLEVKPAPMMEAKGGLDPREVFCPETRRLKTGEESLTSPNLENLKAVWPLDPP
To be noted: protein: recombinant; tags: N-terminal GST; dsDNA, one strand shown. The method in brief:
as §1

Another assay deals with T8, ETS2 (Homo sapiens, UniProt P15036 1-469).
T8 sequence: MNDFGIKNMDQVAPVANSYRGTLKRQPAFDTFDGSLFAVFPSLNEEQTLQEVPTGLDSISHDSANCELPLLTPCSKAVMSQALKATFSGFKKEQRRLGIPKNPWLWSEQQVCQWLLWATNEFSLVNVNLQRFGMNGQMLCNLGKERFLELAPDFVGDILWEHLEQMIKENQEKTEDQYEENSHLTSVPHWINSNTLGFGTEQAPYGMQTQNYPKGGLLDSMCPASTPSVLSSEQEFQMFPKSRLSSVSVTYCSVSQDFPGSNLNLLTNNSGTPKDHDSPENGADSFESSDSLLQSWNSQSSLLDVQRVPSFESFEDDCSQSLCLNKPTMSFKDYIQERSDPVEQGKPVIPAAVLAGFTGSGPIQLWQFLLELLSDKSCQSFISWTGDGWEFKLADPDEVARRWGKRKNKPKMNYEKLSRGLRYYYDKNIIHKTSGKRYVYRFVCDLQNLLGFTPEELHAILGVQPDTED
The settings on record: protein: recombinant; tags: N-terminal GST; dsDNA, one strand shown. The method in brief: as §1

A further assay addresses T9, SPDEF (Homo sapiens, UniProt O95238 1-335).
T9 sequence: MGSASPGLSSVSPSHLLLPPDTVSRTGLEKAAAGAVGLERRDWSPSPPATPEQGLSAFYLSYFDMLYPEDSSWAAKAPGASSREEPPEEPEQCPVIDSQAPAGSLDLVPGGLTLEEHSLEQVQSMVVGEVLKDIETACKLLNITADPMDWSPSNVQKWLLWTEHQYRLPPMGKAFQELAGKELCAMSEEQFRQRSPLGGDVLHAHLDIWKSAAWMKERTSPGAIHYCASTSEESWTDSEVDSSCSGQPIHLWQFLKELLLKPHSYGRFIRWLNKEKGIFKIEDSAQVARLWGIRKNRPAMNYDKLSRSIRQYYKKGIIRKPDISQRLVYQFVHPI
The settings on record: protein: recombinant; tags: N-terminal GST; dsDNA, one strand shown. Summed up: as §1

The target of the next assay is T10, ETV7 (Homo sapiens, UniProt Q9Y603 1-341).
T10 sequence: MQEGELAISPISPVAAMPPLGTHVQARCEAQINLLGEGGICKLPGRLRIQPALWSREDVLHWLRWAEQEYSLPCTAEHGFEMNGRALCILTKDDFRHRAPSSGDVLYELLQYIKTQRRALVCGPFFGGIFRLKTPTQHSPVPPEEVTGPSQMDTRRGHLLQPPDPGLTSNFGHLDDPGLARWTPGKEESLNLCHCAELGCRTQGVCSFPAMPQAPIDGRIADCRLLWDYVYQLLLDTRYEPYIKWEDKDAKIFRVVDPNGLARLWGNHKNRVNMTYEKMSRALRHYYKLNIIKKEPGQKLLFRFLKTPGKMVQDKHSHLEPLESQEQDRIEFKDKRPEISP
The settings on record: protein: recombinant; tags: N-terminal GST; dsDNA, one strand shown. The method in brief: as §1

The next assay concerns the target T11, ELF5 (Homo sapiens, UniProt Q9UKW6-2 1-255).
T11 sequence: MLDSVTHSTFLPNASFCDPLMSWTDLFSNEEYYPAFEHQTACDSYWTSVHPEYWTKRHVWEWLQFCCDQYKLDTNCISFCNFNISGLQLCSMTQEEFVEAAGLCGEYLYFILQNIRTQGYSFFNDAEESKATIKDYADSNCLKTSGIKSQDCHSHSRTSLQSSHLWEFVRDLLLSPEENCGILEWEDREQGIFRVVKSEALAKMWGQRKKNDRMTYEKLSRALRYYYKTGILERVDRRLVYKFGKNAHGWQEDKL
To be noted: protein: recombinant; tags: N-terminal GST; dsDNA, one strand shown. Summed up:
as §1

For the next assay, the target named is T12, ETV3 (Homo sapiens, UniProt P41162-2 1-143).
T12 sequence: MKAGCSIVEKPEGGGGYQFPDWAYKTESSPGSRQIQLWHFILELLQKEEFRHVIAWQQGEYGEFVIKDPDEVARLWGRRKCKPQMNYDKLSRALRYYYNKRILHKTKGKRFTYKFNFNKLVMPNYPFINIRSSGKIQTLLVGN
The settings on record: protein: recombinant; tags: N-terminal GST; dsDNA, one strand shown. Summed up: as §1

Another assay concerns the target ETV6 (Homo sapiens, UniProt P41212 1-452). The settings on record: protein: recombinant; tags: N-terminal GST; dsDNA, one strand shown. The method in brief: as §1

Chain of ETV1 (P50549 whole entry): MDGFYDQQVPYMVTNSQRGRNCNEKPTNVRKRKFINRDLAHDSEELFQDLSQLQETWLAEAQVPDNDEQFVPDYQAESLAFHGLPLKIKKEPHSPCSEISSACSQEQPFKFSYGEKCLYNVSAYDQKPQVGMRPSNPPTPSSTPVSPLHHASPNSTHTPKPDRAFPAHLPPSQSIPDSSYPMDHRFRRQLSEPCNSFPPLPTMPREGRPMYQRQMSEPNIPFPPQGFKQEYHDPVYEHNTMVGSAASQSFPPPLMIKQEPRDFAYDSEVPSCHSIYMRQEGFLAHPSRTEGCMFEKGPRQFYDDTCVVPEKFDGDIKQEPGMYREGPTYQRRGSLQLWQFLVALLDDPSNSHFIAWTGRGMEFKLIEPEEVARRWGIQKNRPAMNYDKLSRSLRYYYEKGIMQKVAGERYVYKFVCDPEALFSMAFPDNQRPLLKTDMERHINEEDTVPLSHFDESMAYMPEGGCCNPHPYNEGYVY
Chain of ELF4 (Q99607 whole entry): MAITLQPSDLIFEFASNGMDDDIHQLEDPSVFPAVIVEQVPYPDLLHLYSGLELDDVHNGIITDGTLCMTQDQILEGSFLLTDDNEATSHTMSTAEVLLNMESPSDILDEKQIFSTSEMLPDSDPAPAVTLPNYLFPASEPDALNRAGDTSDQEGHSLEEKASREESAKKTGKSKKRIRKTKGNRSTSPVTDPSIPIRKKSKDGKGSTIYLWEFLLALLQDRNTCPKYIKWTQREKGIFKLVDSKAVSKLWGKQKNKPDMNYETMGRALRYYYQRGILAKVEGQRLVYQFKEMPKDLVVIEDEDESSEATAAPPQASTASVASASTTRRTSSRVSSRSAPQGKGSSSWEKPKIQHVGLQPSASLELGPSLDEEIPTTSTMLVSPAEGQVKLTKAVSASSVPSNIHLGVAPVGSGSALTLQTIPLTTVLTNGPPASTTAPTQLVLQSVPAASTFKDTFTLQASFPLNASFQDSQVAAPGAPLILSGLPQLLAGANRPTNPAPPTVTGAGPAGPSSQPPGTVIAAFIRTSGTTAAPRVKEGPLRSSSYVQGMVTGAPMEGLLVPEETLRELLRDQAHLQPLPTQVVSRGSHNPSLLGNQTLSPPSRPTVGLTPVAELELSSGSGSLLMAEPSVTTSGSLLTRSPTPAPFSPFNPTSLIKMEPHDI
Chain of CRX (O43186 whole entry): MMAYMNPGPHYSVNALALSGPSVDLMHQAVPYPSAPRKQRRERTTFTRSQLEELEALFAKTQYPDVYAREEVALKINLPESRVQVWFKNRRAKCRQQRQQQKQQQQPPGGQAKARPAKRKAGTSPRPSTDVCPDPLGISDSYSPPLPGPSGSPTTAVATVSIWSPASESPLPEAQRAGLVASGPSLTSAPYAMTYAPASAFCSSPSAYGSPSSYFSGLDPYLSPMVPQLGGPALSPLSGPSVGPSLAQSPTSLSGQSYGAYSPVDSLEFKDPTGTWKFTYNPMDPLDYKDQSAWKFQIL
Chain of ETV6 (P41212 whole entry): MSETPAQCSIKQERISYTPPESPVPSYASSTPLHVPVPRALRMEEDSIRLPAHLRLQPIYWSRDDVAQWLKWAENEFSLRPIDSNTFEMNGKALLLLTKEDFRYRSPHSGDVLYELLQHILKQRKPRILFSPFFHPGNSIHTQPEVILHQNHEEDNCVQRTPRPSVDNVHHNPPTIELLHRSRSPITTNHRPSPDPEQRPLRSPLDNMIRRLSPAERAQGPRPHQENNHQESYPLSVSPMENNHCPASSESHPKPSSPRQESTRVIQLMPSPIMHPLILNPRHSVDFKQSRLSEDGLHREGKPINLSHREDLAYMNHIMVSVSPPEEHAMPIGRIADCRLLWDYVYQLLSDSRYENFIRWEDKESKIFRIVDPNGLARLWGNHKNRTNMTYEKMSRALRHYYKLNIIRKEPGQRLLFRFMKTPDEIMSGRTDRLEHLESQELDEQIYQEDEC

For CCGACC, the binding signal in the assay with FEV was 1.71 fold enrichment (6-mer frequency, TF over GST control); with ETV5, 1.5 fold enrichment (6-mer frequency, TF over GST control); with HSF1, 1.14 fold enrichment (6-mer frequency, TF over GST control); with SPIC, 1.45 fold enrichment (6-mer frequency, TF over GST control); with ELF4, 1.54 fold enrichment (6-mer frequency, TF over GST control); with ELK4, 1.61 fold enrichment (6-mer frequency, TF over GST control). For the same sequence, the binding signal with ETV2 is 1.46 fold enrichment (6-mer frequency, TF over GST control); in the assay with ELF3, 1.63 fold enrichment (6-mer frequency, TF over GST control); in the assay with CRX, 1.13 fold enrichment (6-mer frequency, TF over GST control); with ETV1, 1.53 fold enrichment (6-mer frequency, TF over GST control); with ERF, 1.59 fold enrichment (6-mer frequency, TF over GST control); in the assay with ETV3L, 1.67 fold enrichment (6-mer frequency, TF over GST control). For the same sequence, the binding signal in the assay with ETS2 is 1.49 fold enrichment (6-mer frequency, TF over GST control); in the assay with SPDEF, 1.54 fold enrichment (6-mer frequency, TF over GST control); in the assay with ETV7 it was 1.55 fold enrichment (6-mer frequency, TF over GST control); with ELF5, 1.48 fold enrichment (6-mer frequency, TF over GST control); with ETV3, 1.46 fold enrichment (6-mer frequency, TF over GST control); with ETV6, 1.67 fold enrichment (6-mer frequency, TF over GST control).

For the origin of these results see paper PMC7862700, “An all-to-all approach to the identification of sequence-specific readers for epigenetic DNA modifications on cytosine”.
